Results on 55 compounds are retold here after ChEMBL document CHEMBL4513216, “Probing the Open Global Health Chemical Diversity Library for Multistage-Active Starting Points for Next-Generation Antimalarials” (ACS Infect Dis, 2020).

Among all 69,000 compounds or so, about 8,600 (12%) showed an effect of 50% or more. The sample holds strong results, similar compounds and a random draw of the others, so the mix is not that of the screen.

The assay deals with Plasmodium berghei. Nature of the assay: Screen against P. berghei liver stage (PbLuc), transformed with Luciferase, at 10uM. The assay is classed as functional, HepG2. Conditions: tested at 10 uM.
Consider `N#Cc1cccc(CN2CCC3(CC2)CC(c2ccncc2)C(=O)N3)c1` (stereo not given), for which the INHIBITION is -1.26%. Next, `CSCCC1c2nc[nH]c2CCN1Cc1cc(Cl)ccc1O` (stereo not given): 70.6%; `CC(NC(=O)Nc1ccc(-n2cncn2)cc1)C(=O)NC(C)(C)C` (stereo not given): 41.4%. As to `O=C(c1n[nH]c2c1CCN(Cc1nccs1)C2)N1CCCC1`, the INHIBITION came out at 18.1%. The figure for `N#Cc1cccc(N2CCCC3(CNCCO3)C2)n1` (stereo not given) is 51.2%; for `Cc1ccccc1SC1CCN(C(=O)C2CNCC(=O)N2)CC1` (stereo not given) it is 1.37%. Turning to `CCCSc1ncc(-c2nccn2CCC(N)=O)cn1`, the INHIBITION stood at 53.3%.

Consider `Cc1ccccc1S(=O)(=O)NC(=O)CSc1ccc2c(c1)OCCO2`, for which the INHIBITION was 5.65%. On to `CCC(C(=O)NCc1csc(N2CCOCC2)n1)n1cccn1` (stereo not given), for which the INHIBITION came to 57.5%.

Turning to `CC(C)C(=O)NC1CC2(CCN(CC(=O)N(C)C)CC2)c2ccccc21` (stereo not given), the INHIBITION was 60.2%. The figure for `N#Cc1cccc(S(=O)(=O)N2CCCCC2CCN2CCCC2=O)c1` (stereo not given) is 20.1%; for `c1cc(-c2nn3c(CN4CCOCC4)nnc3s2)ccn1` it is 26.7%. As for `CN1CCC(N[C@@H]2CO[C@H](CNC(=O)c3cccs3)[C@H]2O)CC1`, the INHIBITION is 17.4%. Next, `N#Cc1ccccc1OCCN1CCCC1Cn1cncn1` (stereo not given): 48.1%; `C[C@@H]1CN(c2ccc(Cl)cn2)C[C@]1(C)O`: 4.161%. For the compound `COC(=O)c1ccc(C(=O)NCC(O)c2cccn2C)cc1` (stereo not given), the INHIBITION was -52.5%. Next, `CCc1nc(C)c(-c2nccn2CC2CCN(C3CCCC3)CC2)[nH]1`: 22.5%; `c1csc(N2CCN(c3ncnc4sccc34)CC2)n1`: 38.5%; `Cc1cc(CCC(=O)NCc2nccn2C)ccc1Br`: 46.1%. The figure for `COc1cccc(Cl)c1C(C(=O)O)N1CCC(Cn2cccn2)CC1` (stereo not given) is -47%; for `CN(Cc1ccccc1)C(=O)CCNS(=O)(=O)c1cccnc1` it is -17.6%; for `CCn1ncc2c1CCCC2NCc1ccc(C)s1` (stereo not given) it is -21.9%.

In the case of `CS(=O)(=O)N[C@@H]1CCN(Cc2ccncc2)[C@H]1Cc1cccnc1`, the INHIBITION is given as 4.27%. Next, `COc1ccc(OCCNCc2c(C)nn(C)c2N(C)C)cc1`: -7.1%; `Cc1cccc(-n2cc3[nH]c(=O)[nH]n3c2=O)c1`: 36.3%.

As for `COc1ccccc1-c1nccnc1C1CCN(C(C)=O)CC1`, the INHIBITION is on record as 10%. On to `CCOCCN1CCCC1CS(N)(=O)=O` (stereo not given), for which the INHIBITION was found to be 61.5%. The figure for `O=C(CCNC(=O)c1ccccc1)Nc1ccncc1` is 1.58%; for `CC(C)Cc1noc(CN(C)c2cc(N(C)C)ncn2)n1` it is -8.75%. Next, `COCC(=O)N1CCN(CC2CC2)c2ncccc2C1`: -18.6%; `CCn1cc(CN2CCCN(C(=O)c3ccco3)CC2)cn1`: -61.4%; `CN(CC(=O)N1CC(C)(C)[C@](O)(C2CC2)C1)Cc1cccnc1`: -3.94%. Next, `CNC(=O)CS(=O)(=O)C1CCN(S(=O)(=O)c2ccccc2Br)CC1`: -26.6%. In the case of `CC(C)(C)c1nnc(CN2CCOC(Cn3cccn3)C2)o1` (stereo not given), the INHIBITION came out at 59.7%. Regarding `CN(C)CC1CN(Cc2ccc(-n3cccn3)cc2)CCO1` (stereo not given), the INHIBITION was 15.3%.

Turning to `CC(C)(CN1C[C@H](Nc2ncccn2)[C@@H](C2CC2)C1)N1CCOCC1`, the INHIBITION is 2.15%. For `Cc1nn(C)c(C)c1C1CCCN1Cc1cccc(C(N)=O)c1` (stereo not given), the INHIBITION is recorded as 5.37%. Next, `CC(C)c1nccn1C1CCCN(C(=O)CCNS(C)(=O)=O)C1` (stereo not given): 36.1%.

`CCC(=O)CNC(=O)CCn1nc2ccccn2c1=O`: the INHIBITION stood at 69.8%.

Turning to `Cc1cnc(CCNc2cccc(CC3CCCNC3)n2)s1` (stereo not given), the INHIBITION is reported as 41.5%.

In the case of `O=C(COc1ccc(F)cc1F)N1CCOCC(O)(CN2CCCC2)C1` (stereo not given), the INHIBITION is recorded as 11.8%. The figure for `CC(NC(N)=O)C(=O)NCc1ccc(Br)c(F)c1` (stereo not given) is -31.1%.

In the case of `Cc1n[nH]c(CN2CCN(CC3CC3)[C@@H]3CS(=O)(=O)C[C@@H]32)n1`, the INHIBITION is 55.9%. Next, `Cn1cc(NS(=O)(=O)c2ccc3c(c2)CCCC3)ccc1=O`: 81.1%; `O=C1CC2(CCCCN2C(=O)c2cccs2)CN1CC1CC1` (stereo not given): 11.2%; `Cn1cc(NC(=O)Cc2ccccc2Br)cc1C(N)=O`: -3.21%.

Take `Cc1ccc(CNC(=O)NCc2nccn2C)c(OC(C)(C)C)c1`: the INHIBITION worked out at 43.5%. Next, `CCOc1ccc(OCc2nc3c(c(=O)[nH]2)CCNC3)cc1`: 26.7%; `c1cnc2c(-c3nccn3C[C@@H]3CCCN4CCCC[C@H]34)cccc2c1`: 20.2%; `Cn1cnc2c(N3CCCC3)nc(C3CCN(CC4CC4)CC3)cc21`: -14.4%. Next, `Cc1cnn(CC2CN(c3cnc4ccccc4n3)CCO2)c1` (stereo not given): 16.2%; `Cc1c(C(=O)O)cnn1-c1ccc(-c2nc(C3CC3)no2)cn1`: 34%. The figure for `CC(C)Nc1cccc(CNC(=O)N2CCCC2)c1` is 24.2%.

Take `CCn1ccnc1CN(C)c1cc(N(C)C)ncn1`: the INHIBITION worked out at 57.3%. Next, `CC(C#N)CSc1ccccc1NCC(=O)NC1CCCCC1` (stereo not given): 54.4%.
